From the supplement of paper PMC3342239
Where a name gives a salt, the structure may show the parent alone.

test system: Saccharomyces cerevisiae; test: fraction of cells in G1 phase (DNA content, flow cytometry); higher = more cells with unreplicated DNA (G1 delay); details: temperature: 30 C; YPD; JTY2953 pdr5 snq2 (sensitized); drug added to: cultures diluted from stationary phase; 6-7 h
Procedure, shortened: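 S. cerevisiae grown in YPD at 30°C was exposed to library drugs. In one setup, overnight sensitized JTY2953 cultures were diluted 1∶200, given a final 20 µg/ml and fixed after 6–7 h, while other runs dosed dividing JTY2953 with fixation 6 h later or BY4741 with fixation 4.33 h later. Cells were ethanol-fixed, stained with SYTOX Green and analysed by flow cytometry at 10,000 events. The G1 fraction is the area of the Dean-Jett-Fox G1 peak divided by the summed G1 and G2/M areas.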

Compound | fraction of cells in G1 phase
CNC1(C)C2CCC(C2)C1(C)C (stereo not drawn) [Mecamylamine HCl] (119.548 µM) | 0.486
CCCOc1ccc2[nH]c(NC(=O)OC)nc2c1 [Oxibendazole] (80.2338 µM) | 0.481
COc1c(C)c2c(c(O)c1C/C=C(\C)CCC(=O)O)C(=O)OC2 [Mycophenolic acid] (62.4326 µM) | 0.54
CC(c1cc2ccccc2s1)N(O)C(N)=O (stereo not drawn) [Zileuton] (84.6401 µM) | 0.53
COC(=O)Nc1nc2cc([S+]([O-])c3ccccc3)ccc2[nH]1 (stereo not drawn) [Oxfendazole] (63.421 µM) | 0.536
COc1ccc(/C=C/C(=O)Nc2ccccc2C(=O)O)cc1OC [Tranilast] (61.0986 µM) | 0.546
C[C@]12CCC(=O)C=C1CC[C@@H]1[C@@H]2[C@@H](O)C[C@@]2(C)[C@H]1CC[C@]2(O)C(=O)CO [Hydrocortisone] (55.1769 µM) | 0.483
C=C1C[C@H]2[C@@H]3C=C(C)C4=CC(=O)CC[C@]4(C)[C@H]3CC[C@]2(C)[C@@]1(OC(C)=O)C(C)=O [Melengestrol acetate] (50.4374 µM) | 0.569
CC(C)OC(=O)C(C)(C)Oc1ccc(C(=O)c2ccc(Cl)cc2)cc1 [Fenofibrate] (55.4261 µM) | 0.497
CCCCc1nc(Cl)c(CO)n1Cc1ccc(-c2ccccc2-c2nnn[nH]2)cc1 [Losartan potassium] (43.3825 µM) | 0.487
COc1ccc(C(=O)NCc2ccc(OCCN(C)C)cc2)cc1OC [Itopride HCl] (55.7972 µM) | 0.501
CC1=C(/C=C/C(C)=C/C=C/C(C)=C/C=C/C=C(C)/C=C/C=C(C)/C=C/C2=C(C)C(=O)CCC2(C)C)C(C)(C)CCC1=O [Canthaxanthin] (35.4071 µM) | 0.527
CC(=O)NC[C@H]1CN(c2ccc(N3CCOCC3)c(F)c2)C(=O)O1 [Linezolid] (59.2849 µM) | 0.526
COc1ccc2c(c1)c(CC(=O)O)c(C)n2C(=O)c1ccc(Cl)cc1 [Indomethacin] (55.8977 µM) | 0.519
Cn1nnc2c(C(N)=O)ncn2c1=O [Temozolomide] (103.011 µM) | 0.48
CCC(=O)O[C@]1(C(=O)CCl)[C@@H](C)C[C@H]2[C@@H]3CCC4=CC(=O)C=C[C@]4(C)[C@@]3(F)[C@@H](O)C[C@@]21C [Clobetasol propionate] (42.8282 µM) | 0.526
O=C(N[C@H](CO)[C@H](O)c1ccc([N+](=O)[O-])cc1)C(Cl)Cl [Chloramphenicol] (61.8937 µM) | 0.482
N[C@@H](Cc1ccc(O)c(O)c1)C(=O)O [Levodopa] (101.424 µM) | 0.487
CNC(=C[N+](=O)[O-])NCCSCc1ccc(CN(C)C)o1 [Ranitidine HCl] (63.6114 µM) | 0.501

Compound | fraction of cells in G1 phase
CC(C)NNC(=O)c1ccncc1 [Iproniazid] (111.593 µM) | 0.47
CCOc1nc2cccc(C(=O)O)c2n1Cc1ccc(-c2ccccc2-c2nnn[nH]2)cc1 [Candesartan] (45.4065 µM) | 0.506
CC1(C)[C@H](C(=O)O)N2C(=O)C[C@H]2S1(=O)=O [Sulbactam] (85.7469 µM) | 0.477
CCCCC[C@H](O)/C=C/[C@@H]1[C@@H](C/C=C\CCCC(=O)O)[C@@H](O)C[C@H]1O [Dinoprost] (56.4189 µM) | 0.523
CCCCCN(C)CCC(O)(P(=O)(O)O)P(=O)(O)O [Ibandronate] (62.65 µM) | 0.474
C[C@@H](O[C@H]1OCCN(Cc2n[nH]c(=O)[nH]2)[C@H]1c1ccc(F)cc1)c1cc(C(F)(F)F)cc(C(F)(F)F)c1 [Aprepitant] (37.4225 µM) | 0.493
CCC1(c2ccccc2)NC(=O)N(C)C1=O (stereo not drawn) [Mephenytoin] (91.6348 µM) | 0.522
CC1=C(CC(=O)O)c2cc(F)ccc2/C1=C\c1ccc([S+](C)[O-])cc1 (stereo not drawn) [Sulindac] (56.1137 µM) | 0.521
Cn1c(=O)c2[nH]cnc2n(C)c1=O [Aminophylline] (111.008 µM) | 0.49
C[C@H]1[C@H](NC(=O)/C(=N\OC(C)(C)C(=O)O)c2csc(N)n2)C(=O)N1S(=O)(=O)O [Aztreonam] (45.9309 µM) | 0.489
Nc1ncnc2c1ncn2[C@@H]1O[C@H](CO)[C@@H](O)[C@@H]1O [Vidarabine] (74.8374 µM) | 0.481
CC(C)n1c(/C=C/[C@@H](O)C[C@@H](O)CC(=O)O)c(-c2ccc(F)cc2)c2ccccc21 [Fluvastatin Na] (48.6053 µM) | 0.464
CN(C(=O)CCCOc1ccc2[nH]c(=O)ccc2c1)C1CCCCC1 [Cilostamide] (58.4041 µM) | 0.499
C[C@@H]1C[C@H]2[C@@H]3CCC4=CC(=O)C=C[C@]4(C)[C@@]3(F)[C@@H](O)C[C@]2(C)[C@@]1(O)C(=O)CO [Dexamethasone] (50.9591 µM) | 0.504
Oc1ncnc2[nH]ncc12 [Allopurinol] (146.936 µM) | 0.483
Nc1ccc(O)c(C(=O)O)c1 [5-aminosalicylic acid] (130.601 µM) | 0.48
Cc1oncc1C(=O)Nc1ccc(C(F)(F)F)cc1 [Leflunomide] (74.0157 µM) | 0.555
C[C@H]1C[C@H]2[C@@H]3CCC4=CC(=O)C=C[C@]4(C)[C@@]3(F)[C@@H](O)C[C@]2(C)[C@@]1(O)C(=O)CO [Betamethasone] (39.6353 µM) | 0.508
CC(=O)Nc1ccc(CC(=O)O)cc1 [Actarit] (103.52 µM) | 0.521
